Compound activity from PubChem BioAssay.
FAS-TE inh – FAS thioesterase domain inhibitors, primary screen, biochemical, fluorescence intensity, uHTS; recombinant FAS-TE, OMFH fluorogenic substrate, fluorescence endpoint; inhibition, % at 15 µM; 360,000 tested, 0.67% active; AID 602261, 2012;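 active = compounds whose normalised, plate-corrected inhibition of enzyme fluorescence in the single-dose primary screen is 50% or more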;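 also: 0% = DMSO with enzyme and 100% = substrate without enzyme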
Target sequence (P49327 whole entry, looked up, the tested form may be a part): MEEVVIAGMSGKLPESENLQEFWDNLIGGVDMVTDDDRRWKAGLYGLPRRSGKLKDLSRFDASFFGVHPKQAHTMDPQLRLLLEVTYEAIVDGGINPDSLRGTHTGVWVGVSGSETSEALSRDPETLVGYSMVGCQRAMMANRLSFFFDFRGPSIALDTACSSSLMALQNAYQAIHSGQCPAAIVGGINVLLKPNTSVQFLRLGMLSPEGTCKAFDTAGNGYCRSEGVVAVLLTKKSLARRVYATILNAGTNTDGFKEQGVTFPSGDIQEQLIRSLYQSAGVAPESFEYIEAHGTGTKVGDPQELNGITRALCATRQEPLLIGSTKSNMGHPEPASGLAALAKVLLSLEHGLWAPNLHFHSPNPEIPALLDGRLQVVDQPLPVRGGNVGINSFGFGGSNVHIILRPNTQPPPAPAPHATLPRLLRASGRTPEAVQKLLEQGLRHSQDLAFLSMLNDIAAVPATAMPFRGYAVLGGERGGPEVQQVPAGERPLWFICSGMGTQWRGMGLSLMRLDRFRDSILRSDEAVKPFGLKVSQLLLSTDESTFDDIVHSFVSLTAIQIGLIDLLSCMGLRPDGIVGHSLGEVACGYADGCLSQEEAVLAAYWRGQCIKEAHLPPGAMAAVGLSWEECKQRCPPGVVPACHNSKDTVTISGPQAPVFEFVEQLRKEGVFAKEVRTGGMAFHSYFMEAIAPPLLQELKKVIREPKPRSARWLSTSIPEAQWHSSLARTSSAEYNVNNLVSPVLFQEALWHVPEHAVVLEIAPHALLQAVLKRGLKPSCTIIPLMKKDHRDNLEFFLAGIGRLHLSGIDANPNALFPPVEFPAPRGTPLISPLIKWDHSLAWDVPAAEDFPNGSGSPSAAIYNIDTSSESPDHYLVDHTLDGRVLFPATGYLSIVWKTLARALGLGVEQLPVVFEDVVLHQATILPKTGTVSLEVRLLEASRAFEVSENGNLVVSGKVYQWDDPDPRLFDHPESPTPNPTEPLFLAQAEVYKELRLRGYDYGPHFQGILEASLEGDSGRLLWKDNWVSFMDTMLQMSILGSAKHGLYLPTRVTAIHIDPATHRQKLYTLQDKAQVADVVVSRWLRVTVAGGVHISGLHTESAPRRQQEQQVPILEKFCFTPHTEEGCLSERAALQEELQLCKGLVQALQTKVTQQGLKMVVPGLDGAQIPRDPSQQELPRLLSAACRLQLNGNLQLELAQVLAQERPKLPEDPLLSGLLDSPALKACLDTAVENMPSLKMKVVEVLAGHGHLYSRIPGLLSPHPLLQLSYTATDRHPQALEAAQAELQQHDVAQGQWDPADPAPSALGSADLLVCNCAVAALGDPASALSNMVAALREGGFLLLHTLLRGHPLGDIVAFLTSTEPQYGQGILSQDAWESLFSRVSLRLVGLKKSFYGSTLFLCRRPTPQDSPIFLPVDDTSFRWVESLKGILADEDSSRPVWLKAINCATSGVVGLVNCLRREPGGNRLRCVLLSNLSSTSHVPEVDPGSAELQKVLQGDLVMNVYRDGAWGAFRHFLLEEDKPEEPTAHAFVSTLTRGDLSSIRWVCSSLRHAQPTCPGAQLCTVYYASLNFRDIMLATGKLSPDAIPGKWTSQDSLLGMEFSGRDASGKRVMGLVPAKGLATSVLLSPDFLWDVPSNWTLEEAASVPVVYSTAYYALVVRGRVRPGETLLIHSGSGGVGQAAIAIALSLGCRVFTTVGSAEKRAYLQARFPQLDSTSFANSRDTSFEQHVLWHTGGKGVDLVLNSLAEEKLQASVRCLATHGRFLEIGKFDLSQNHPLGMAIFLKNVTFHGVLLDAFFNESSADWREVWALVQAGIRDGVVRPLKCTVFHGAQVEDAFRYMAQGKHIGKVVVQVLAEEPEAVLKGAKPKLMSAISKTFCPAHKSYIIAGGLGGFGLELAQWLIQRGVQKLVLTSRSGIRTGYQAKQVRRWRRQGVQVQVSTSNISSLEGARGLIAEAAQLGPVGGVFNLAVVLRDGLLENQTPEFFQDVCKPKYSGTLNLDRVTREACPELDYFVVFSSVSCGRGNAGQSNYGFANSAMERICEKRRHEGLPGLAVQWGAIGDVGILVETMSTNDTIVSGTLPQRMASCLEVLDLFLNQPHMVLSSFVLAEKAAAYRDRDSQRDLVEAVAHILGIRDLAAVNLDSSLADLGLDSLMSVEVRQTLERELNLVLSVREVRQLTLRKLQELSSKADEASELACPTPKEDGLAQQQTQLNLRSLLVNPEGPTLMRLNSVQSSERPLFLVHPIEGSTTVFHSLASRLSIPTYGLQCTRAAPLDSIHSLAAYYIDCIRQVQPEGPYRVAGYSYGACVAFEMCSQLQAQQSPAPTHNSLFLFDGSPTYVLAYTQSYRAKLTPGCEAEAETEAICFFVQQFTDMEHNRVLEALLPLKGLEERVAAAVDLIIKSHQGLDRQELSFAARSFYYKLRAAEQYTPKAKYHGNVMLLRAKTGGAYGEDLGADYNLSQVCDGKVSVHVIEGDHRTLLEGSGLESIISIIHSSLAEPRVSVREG
CRFBP-R2 agonist – agonists of CRF-BP/CRF-R2 complex, primary screen, cell-based, HEK293, calcium dye fluorescence, uHTS; CRF-binding protein / CRF receptor 2 complex (human); calcium dye fluorescence (FLIPR); percent of saturating CRF peptide response; activation, % at 13.2 µM; 350,000 tested, 0.46% active; AID 588473, 2011;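 active = activation of at least 50%, plus an integration ratio under a set limit after plate pattern correction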;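 also: plate controls were neutral control wells without compound for no effect and CRF at EC100 for full effect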
PfGluPho inh – PfG6PD enzyme inhibitors, primary screen, biochemical, fluorescence intensity, uHTS. PfGluPho enzyme, NADPH resazurin-diaphorase fluorescence. inhibition, % at 20 µM. 350,000 tested, 0.78% active. AID 504690, 2011;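 active = inhibition reaching at least a set limit at 20 µM in the primary screen, cut at about 59% in these data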;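 also: 0% = DMSO wells with substrate and 100% = DMSO wells lacking glucose-6-phosphate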
CRFBP-R2 block – antagonists of CRF-BP/CRF-R2 complex, primary screen, cell-based, HEK293, calcium dye fluorescence, uHTS; 350,000 tested, 0.59% active; inhibition, % at 11.8 µM; CRF-induced calcium fluorescence; AID 588475, 2011;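 active = inhibition of the ligand-induced calcium signal above about 50% at the single tested concentration, limit read from the data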
H9c2 protect – cardioprotection against H2O2-induced cell death, primary screen, uHTS, H9c2 cells, ATPLite luminescence | 360,000 tested, 0.63% active | H9c2 cardiomyocytes, H2O2 injury protection, 2 h | protection from H2O2 cell death, % at 20 µM | AID 588492, 2011;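 active = compounds giving at least 50% protection of heart cells from peroxide-induced death in the single-dose screen, raw or plate-pattern-corrected value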;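 also: 0% = DMSO wells with peroxide and 100% = DMSO wells without peroxide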
aDG glyco act – activators of alpha-DG glycosylation, primary screen, uHTS, Pro5-aDG cells, AlphaScreen; alpha-DG glycosylation AlphaScreen (IIH6); 0% Pro5, 100% B10-LARGE cell signal; 360,000 tested, 0.22% active; activation, % at 10 µM; AID 624168, 2012;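 active = activation of at least 8% versus controls, or a plate z-score of at least 8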;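 also: Pro5 are CHO cells carrying HIG-tagged alpha-DG that lacks glycosylation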
The depositor's hits bear a star; nt = not tested or not shown. An excerpt weighted towards active compounds, which were near 3.2% of everything screened.

SMILES	FAS-TE inh	CRFBP-R2 agonist	PfGluPho inh	CRFBP-R2 block	H9c2 protect	aDG glyco act
CCc1noc(C)c1C(=O)N1CCSC1=Nc1cccc(Cl)c1C	19.2	-2.7	20.3	71.2*	-4.2	0.3
S=c1[nH]c2ccccc2n2c(=S)[nH]nc12	-5.4	5.7	8.7	54.9*	-2.6	-0.2
CCCNC(=O)c1ccc2c(=O)c(O)c(-c3ccsc3)[nH]c2c1	-3.4	34.7	-8.4	-10.2	50.9*	0.4
Oc1ccc(C=Nc2ccc(N3CCOCC3)cc2)c(O)c1	-6.0	8.4	37.6	-9.2	13.1	-0.4
CC(C)OC(=O)CC1C(=O)NCCN1C(=S)NC(=O)c1cccs1 (stereo unspecified)	-8.0	0.9	10.2	-11.5	13.5	-0.3
CC1(C(=O)NS(=O)(=O)c2ccc(Br)cc2)CCN1C(=O)CCC1CCCC1 (stereo unspecified)	8.0	nt	nt	nt	7.2	0.1
COc1ccc(/C=C2\SC(=S)N(CC(=O)NCCO)C2=O)cc1	-4.7	1.3	-11.9	59.8*	-4.2	-0.3
O=S(=O)(Nc1nc2ccccc2nc1Nc1ccc2c(c1)OCO2)c1ccc(F)cc1	-2.9	33.0	-1.8	28.7	-24.2	0.4
CC(C)(C)OC(=O)NCCc1nnc(SCc2ccccc2Cl)o1	6.3	-1.6	-5.7	12.2	-2.1	0.1
COc1ccccc1C1C(C(=O)c2sc(C)nc2C)=C(O)C(=O)N1CCN1CCOCC1 (stereo unspecified)	-2.8	-1.6	-0.4	94.3*	-1.7	0.1
Cc1sc2nc[nH]c(=S)c2c1-c1ccccc1	6.7	-6.0	9.1	-7.8	65.7*	0.1
Cc1cc2[nH]c(=O)c3ccccc3n2n1	-9.5	1.0	-3.3	2.9	77.0*	-0.2
COc1cccc2c(SCC(=O)N/N=C/c3ccc(O)c(O)c3)cc(C)nc12	-4.7	-3.2	20.2	28.6	67.4*	0.2
FC(F)(F)c1ccc(Cl)c(N/N=C/c2ccc(N3CCOCC3)s2)c1	28.6	-0.6	38.2	-22.4	-1.5	-0.3
CCn1c(SCC(=O)N2CCN(c3ccccc3)CC2)nc2c(c1=O)SC(C)C2 (stereo unspecified)	2.2	-2.2	21.8	21.4	58.5*	1.5
COc1cccc(OC)c1C(=O)Nc1ccc(Br)c(C(=O)c2ccccc2)c1	15.9	0.8	17.1	-6.1	54.5*	-0.3
COc1cc(C(=O)NCCCNc2nc3cc(C)cc(C)c3cc2C#N)cc(OC)c1OC	0.0	1.3	2.4	3.7	81.3*	0.0
CCCCc1nc2c(C)c(N)cnc2n1Cc1cccc([N+](=O)[O-])c1	2.0	-0.3	8.3	21.0	0.4	-0.2
CN(C)/C=N/c1cc(=O)n(C)c(=O)n1Cc1ccccc1	-5.3	-0.6	-11.6	2.0	-2.3	-0.1
O=C(Nc1ccc(F)c(Cl)c1)c1cc(C2CCCCN2C(=O)c2cccs2)on1 (stereo unspecified)	20.1	nt	nt	nt	-10.5	0.0
C[n+]1c(-c2ccccc2)cc2c(=Cc3ccccc3)c3ccccc3n21	20.3	10.6	20.8	-54.0	-15.2	0.7
CC1(C)CC1C(=O)Nc1ccc([N+](=O)[O-])cc1Br (stereo unspecified)	2.3	-1.5	-9.1	-31.4	-7.4	0.2
COC(=O)c1ccc(Cn2c(C)c(C(=O)NCc3cccs3)sc2=O)o1	-2.7	nt	nt	nt	51.9*	0.5
CCC(c1nnnn1C1CCCC1)N1CCN(Cc2ccccc2)CC1 (stereo unspecified)	-11.1	-1.4	4.1	102.6*	12.3	0.1
O=C1CC[C@@H](C(=O)O)N1	-2.9	0.1	-0.2	-4.2	-4.5	-0.1
SMILES	FAS-TE inh	CRFBP-R2 agonist	PfGluPho inh	CRFBP-R2 block	H9c2 protect	aDG glyco act
Cc1ncn(C23CC4CC(CC(C4)C2)C3)n1	-6.3	6.6	-20.1	57.7*	6.4	0.3
Cn1ncc2c(Nc3ccc(O)cc3)nc(Cl)nc21	-0.6	-0.1	0.0	5.2	10.0	-0.2
COc1ccc(OC)c(/C=N/NC(=O)CCc2ccc(O)c(O)c2)c1	-9.3	11.2	19.4	-20.5	51.0*	0.2
Cc1cnc(NC(=O)CSc2ncc(-c3ccccc3)n2Cc2ccco2)s1	21.0	60.1*	-6.4	-58.9	6.2	0.1
CCOc1ccc(N=c2scc(-c3ccc(OC)cc3)n2CCO)cc1	1.6	0.3	-2.1	79.9*	-22.7	-0.3
COc1ccc(N/N=C/c2c(C(=O)O)ccc3ccccc23)cc1	16.3	6.5	-2.3	-27.2	29.8	0.3
O=c1[nH]c2ccc([N+](=O)[O-])cc2nc1/C=C(\O)c1ccccc1	3.0	4.9	-1.9	-10.8	-0.3	-0.3
COc1ccc(CNc2nc3ccccc3n2C)c(OC)c1	0.7	-1.6	14.3	19.3	-6.0	0.0
Cc1ccc(SCc2cc(=O)[nH]c(SCC(=O)Nc3cc(Cl)ccc3Cl)n2)cc1	13.5	0.5	-12.6	68.0*	-2.1	-0.3
CCCCC1(CO)C(=O)N(c2ccccc2)N(c2ccccc2)C1=O	-4.5	-1.7	4.3	2.1	1.0	-0.1
c1ccc(-c2csc(=Nc3cccnc3)n2CC2CCCO2)cc1 (stereo unspecified)	-5.4	-3.1	5.1	41.7	-8.3	0.1
O=C(COC(=O)c1ccccc1F)NC1CCCC1	0.8	-0.2	13.8	-5.1	-1.8	-0.1
Cn1nc(C(=O)NCCOc2ccccc2)c2ccccc2c1=O	-1.9	-2.4	-4.2	-2.0	-2.9	0.2
CSC1=NSC2=NC(=O)/C(=C\c3coc4ccccc4c3=O)C(=N)N12	-74.8	197.1*	-24.3	-200.9	-10.3	-0.2
Cc1ccc(NC2=CC(=O)C(=O)c3ccccc32)c(C)c1	16.0	0.3	20.7	15.1	-28.2	6.5*
Cc1ccccc1COC(=O)CN1C(=O)NC2(CCCC2)C1=O	-4.0	1.2	18.3	-4.5	-2.2	-0.3
O=C(CCc1nc2ccccc2c(=O)[nH]1)NNC(=O)c1ccc(F)cc1	-1.8	-0.3	-5.6	0.8	78.1*	-0.1
Cc1ccc2c(c1)CCCN2C(=O)CCc1nc2ccccc2c(=O)[nH]1	-0.4	0.8	-2.5	31.8	76.3*	0.1
